Results from PubChem BioAssay AID1159580 (chemical genetic matrix, 2015).
In all, about 5,500 compounds went through this assay and about 2,000 (36%) were called active. About 18% were inconclusive and are not listed. Cut-off read from the data, not from the text of the source: active = normalized growth mostly below about 0.91 (no sharp cut-off); inconclusive = no clear call, values can overlap the other calls; inactive = mostly above about 0.92. The list shows a part of the results.

Experiment: chemical genetic growth profiling, strain panel (AID 1159580);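 note: tested at 20 µM; growth read once vehicle control cultures reached saturation at 30 °C; 1 = growth at the plate median or of vehicle wells; lower values mean less growth of the strain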
Settings: growth OD

Measured: normalized growth

C#CCCCCCCCCCCCC(=O)CC(O)COC(C)=O (centres undefined)
active: S. cerevisiae deletion strains, locus YJR075W, strain HOC1, hits give low values 0.771 | S. cerevisiae deletion strains, locus YKL190W, strain CNB1, hits give low values 0.82 | S. cerevisiae deletion strains, locus YKR001C, strain vps1, hits give low values 0.754 | S. cerevisiae deletion strains, locus YLR058C, strain SHM2, hits give low values 0.86 | S. cerevisiae deletion strains, locus YLR262C, strain YPT6 (second series), hits give low values 0.807 | S. cerevisiae deletion strains, locus YLR268W, strain sec22, hits give low values 0.784 | S. cerevisiae deletion strains, locus YLR320W, strain mms22, hits give low values 0.845 | S. cerevisiae deletion strains, locus YLR330W, strain CHS5, hits give low values 0.753 | S. cerevisiae deletion strains, locus YLR418C, strain cdc73, hits give low values 0.364 | S. cerevisiae deletion strains, locus YML032C, strain rad52, hits give low values 0.86 | S. cerevisiae deletion strains, locus YMR223W, strain ubp8, hits give low values 0.841 | S. cerevisiae deletion strains, locus YMR263W, strain SAP30, hits give low values 0.848 | S. cerevisiae deletion strains, locus YNL067W, strain RPL9B, hits give low values 0.742 | S. cerevisiae deletion strains, locus YNL071W, strain lat1, hits give low values 0.748 | S. cerevisiae deletion strains, locus YNL153C, strain GIM3, hits give low values 0.826 | S. cerevisiae deletion strains, locus YNL233W, strain BNI4, hits give low values 0.685 | S. cerevisiae deletion strains, locus YNL298W, strain CLA4, hits give low values 0.898 | S. cerevisiae deletion strains, locus YNL307C, strain MCK1, hits give low values 0.166 | S. cerevisiae deletion strains, locus YOL147C, strain pex11, hits give low values 0.71 | S. cerevisiae deletion strains, locus YOR061W, strain CKA2, hits give low values 0.514 | S. cerevisiae deletion strains, locus YOR144C, strain elg1, hits give low values 0.93 | S. cerevisiae deletion strains, locus YOR184W, strain ser1, hits give low values 0.62 | S. cerevisiae deletion strains, locus YPL055C, strain LGE1, hits give low values 0.612 | S. cerevisiae deletion strains, locus YPR163C, strain tif3, hits give low values 0.626 | S. cerevisiae deletion strains, strain wtn01, hits give low values 0.801 | S. cerevisiae strains, strain wild type, hits give low values 0.83
inactive: S. cerevisiae deletion strains, locus YJR043C, strain POL32, hits give low values 0.865 | S. cerevisiae deletion strains, locus YKL009W, strain mrt4, hits give low values 0.901 | S. cerevisiae deletion strains, locus YKL068W, hits give low values 0.977 | S. cerevisiae deletion strains, locus YKL085W, strain MDH1 (second series), hits give low values 0.958 | S. cerevisiae deletion strains, locus YKL085W, strain MDH1, hits give low values 0.958 | S. cerevisiae deletion strains, locus YKL160W, strain elf1, hits give low values 0.969 | S. cerevisiae deletion strains, locus YKR026C, strain gcn3, hits give low values 0.991 | S. cerevisiae deletion strains, locus YKR091W, strain srl3, hits give low values 0.988 | S. cerevisiae deletion strains, locus YLL001W, strain dnm1, hits give low values 1 | S. cerevisiae deletion strains, locus YLL026W, hits give low values 0.995 | S. cerevisiae deletion strains, locus YLL041C, strain sdh2, hits give low values 0.989 | S. cerevisiae deletion strains, locus YLR027C, strain aat2, hits give low values 0.994 | S. cerevisiae deletion strains, locus YLR039C, strain RIC1, hits give low values 0.688 | S. cerevisiae deletion strains, locus YLR102C, strain apc9, hits give low values 0.97 | S. cerevisiae deletion strains, locus YLR221C, strain rsa3, hits give low values 0.935 | S. cerevisiae deletion strains, locus YLR258W, strain gsy2, hits give low values 0.972 | S. cerevisiae deletion strains, locus YLR262C, strain YPT6, hits give low values 0.655 | S. cerevisiae deletion strains, locus YLR342W, strain FKS1 (second series), hits give low values 0.794 | S. cerevisiae deletion strains, locus YLR342W, strain FKS1, hits give low values 0.953 | S. cerevisiae deletion strains, locus YLR357W, strain rsc2, hits give low values 1.01 | S. cerevisiae deletion strains, locus YLR370C, strain arc18, hits give low values 0.978 | S. cerevisiae deletion strains, locus YLR371W, strain rom2, hits give low values 0.964 | S. cerevisiae deletion strains, locus YLR384C, strain iki3, hits give low values 0.996 | S. cerevisiae deletion strains, locus YML016C, strain PPZ1, hits give low values 0.994 | S. cerevisiae deletion strains, locus YML120C, strain ndi1, hits give low values 0.986 | S. cerevisiae deletion strains, locus YML124C, strain tub3, hits give low values 0.974 | S. cerevisiae deletion strains, locus YMR058W, strain fet3, hits give low values 0.97 | S. cerevisiae deletion strains, locus YMR078C, strain ctf18, hits give low values 0.961 | S. cerevisiae deletion strains, locus YMR125W, strain sto1, hits give low values 0.979 | S. cerevisiae deletion strains, locus YMR129W, hits give low values 0.999 | S. cerevisiae deletion strains, locus YMR205C, strain PFK2, hits give low values 0.893 | S. cerevisiae deletion strains, locus YMR231W, strain pep5, hits give low values 0.957 | S. cerevisiae deletion strains, locus YMR307W, strain GAS1, hits give low values 0.99 | S. cerevisiae deletion strains, locus YNL128W, strain TEP1, hits give low values 0.872 | S. cerevisiae deletion strains, locus YNL209W, strain ssb2, hits give low values 0.981 | S. cerevisiae deletion strains, locus YNL248C, strain rpa49, hits give low values 0.973 | S. cerevisiae deletion strains, locus YNL250W, strain rad50, hits give low values 0.989 | S. cerevisiae deletion strains, locus YNL271C, strain bni1, hits give low values 0.965 | S. cerevisiae deletion strains, locus YNL322C, strain KRE1 (second series), hits give low values 0.985 | S. cerevisiae deletion strains, locus YNL322C, strain KRE1, hits give low values 0.971 | S. cerevisiae deletion strains, locus YNR049C, strain mso1, hits give low values 0.982 | S. cerevisiae deletion strains, locus YNR052C, strain pop2, hits give low values 0.931 | S. cerevisiae deletion strains, locus YOL006C, strain TOP1, hits give low values 0.637 | S. cerevisiae deletion strains, locus YOL012C, strain htz1 0.999 | S. cerevisiae deletion strains, locus YOR001W, strain rrp6, hits give low values 0.966 | S. cerevisiae deletion strains, locus YOR069W, strain VPS5, hits give low values 0.978 | S. cerevisiae deletion strains, locus YOR070C, strain gyp1, hits give low values 0.964 | S. cerevisiae deletion strains, locus YOR080W, strain dia2, hits give low values 0.977 | S. cerevisiae deletion strains, locus YOR083W, strain WHI5, hits give low values 0.967 | S. cerevisiae deletion strains, locus YOR106W, strain vam3, hits give low values 0.889 | S. cerevisiae deletion strains, locus YOR136W, strain idh2, hits give low values 0.929 | S. cerevisiae deletion strains, locus YOR265W, strain rbl2, hits give low values 0.982 | S. cerevisiae deletion strains, locus YOR270C, strain vph1, hits give low values 0.932 | S. cerevisiae deletion strains, locus YOR290C, strain snf2, hits give low values 0.903 | S. cerevisiae deletion strains, locus YOR316C, strain cot1, hits give low values 0.962 | S. cerevisiae deletion strains, locus YPL051W, strain arl3, hits give low values 0.926 | S. cerevisiae deletion strains, locus YPL078C, strain atp4, hits give low values 0.976 | S. cerevisiae deletion strains, locus YPL106C, strain sse1, hits give low values 1.01 | S. cerevisiae deletion strains, locus YPL240C, strain hsp82, hits give low values 0.977 | S. cerevisiae deletion strains, locus YPL241C, strain CIN2, hits give low values 0.96 | S. cerevisiae deletion strains, locus YPR119W, strain clb2, hits give low values 0.98 | S. cerevisiae deletion strains, locus YPR141C, strain kar3, hits give low values 0.959 | S. cerevisiae deletion strains, locus YPR167C, strain met16, hits give low values 0.947
